“And” between values parts separate entries of the source, which are not always exact repeats. Equal entries are not always repeated. Compounds without any hit were thinned out: in the full panel of roughly 79,000, 15% have a hit. Unmarked numbers belong to inactive results. The source made the active and inactive calls. Cut-off read from the data, not from the text of the source: active = growth inhibition above about 70%; inactive = the rest.
Experiments:
[1] = NCI Yeast Anticancer Drug Screen. Data for the rad50 strain (AID 155);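 note: 0% = growth of vehicle-only cultures of the same strain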; settings: S. cerevisiae rad50 strain growth inhibition; at 50.0 µM; stronger effect = higher value
In short: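 Yeast carrying a defined DNA repair defect were exposed to test compounds, and growth was compared with vehicle-treated controls to give percent inhibition.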

[2] = NCI Yeast Anticancer Drug Screen. Data for the mec2-1 strain (AID 157); settings: S. cerevisiae mec2-1 strain, at 50.0 µM, stronger effect = higher value
In short: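 Test agents were screened against the mec2-1 yeast strain, with defined DNA repair or cell cycle alteration. Growth was scored as inhibition against vehicle-only controls.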

[3] = NCI Yeast Anticancer Drug Screen. Data for the sgs1 mgt1 strain (AID 161);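 note: 0% = growth of cultures given vehicle only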; settings: S. cerevisiae sgs1 mgt1 strain, at 50.0 µM, stronger effect = higher value
In short: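 Read-out: growth inhibition vs vehicle controls. Cells: mutant yeast strain deficient in DNA damage repair.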

[4] = NCI Yeast Anticancer Drug Screen. Data for the cln2 rad14 strain (AID 165);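 note: 0% = growth equal to vehicle treated cultures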; settings: S. cerevisiae cln2 rad14 strain, at 50.0 µM, stronger effect = higher value
In short: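 Growth of compound-exposed yeast (cln2 rad14 genotype) measured and expressed as inhibition relative to vehicle.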

[5] = NCI Yeast Anticancer Drug Screen. Data for the bub3 strain (AID 167); settings: S. cerevisiae bub3 mutant strain, at 50.0 µM, stronger effect = higher value
In short: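 Compounds were applied to a genetically altered yeast strain carrying a cell-cycle control defect. Growth inhibition was scored against vehicle-treated controls.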

[6] = NCI Yeast Anticancer Drug Screen. Data for the mlh1 rad18 strain (AID 175); settings: S. cerevisiae mlh1 rad18 strain growth inhibition; at 50.0 µM; stronger effect = higher value
In short: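 In this whole-cell yeast screen, a strain with altered DNA damage repair is challenged with compound, and its growth is measured against matched vehicle-treated controls.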

SMILES	growth inhibition [1]	growth inhibition [2]	growth inhibition [3]	growth inhibition [4]	growth inhibition [5]	growth inhibition [6]
CS(=O)(=O)CCC(N)P(=O)(O)O (stereo not given)	-45.9%	-47.9%	-48.5%	-9.4%	-21.8%	-30.8%
Brc1ccc(NP(Br)(c2ccccc2)(c2ccccc2)c2ccccc2)cc1	52.8%	5.6%	58%	11.8%	11.9%	20.1%
CS(=O)(=O)OCCN(CCCl)c1cc(C(N)=O)c([N+](=O)[O-])cc1[N+](=O)[O-]	-6.8%	-5.5%	5.45%	-16.4%	-11.4%	-1.65%
CC(=O)Nc1nc(CCl)cs1	11.8%	-1.1%	13.6%	5.55%	27.3%	9.6%
CC1(CCl)COP(=O)(NN)OC1 (stereo not given)	3.95%	-3.15%	-3.85%	-28.7%	12%	5.35%
OCC12COCN1COC2	8.4%	-15.9%	-23.6%	-14%	-0.4%	-31.9%
COC(=O)c1ccc(C=C(C#N)C#N)cc1	-5.75%	-2.6%	-27.9%	30.6%	2.45%	-21%
CC(C)[CH2][Sn]([CH2]C(C)C)([CH2]C(C)C)[C](C)(C)C	99.3% (active)	99.7% (active)	99.5% (active)	99.2% (active)	99.4% (active)	99.5% (active)
[N-]=[N+]=CC(=O)OCC(N)C(=O)O (stereo not given)	4.5%	-12.8%	-5.35%	14.1%	-6.7%	-0.6%
C1CCC2[N-]CCCC2C1.C1CCC2[N-]CCCC2C1.O=[N+]([O-])O.O=[N+]([O-])O.[Cu+2] (stereo not given)	21.6%	21.6%	15.2%	-19.2%	-4.35%	25.1%
O=C(Cl)C1CCC1	11%	-5.35%	10.1%	-4.65%	-7%	16.1%
c1ccc(-c2ccc[n+](CCC[n+]3cccc(-c4ccccn4)c3)c2)nc1	2.9%	2.45%	-15.2%	-8.45%	-5.75%	6.25%
CCN(CCCl)CCCCCNc1c2ccccc2nc2ccc(OC)cc12	84.5% (active)	84.5% (active)	83% (active)	84.3% (active)	78.8% (active)	76% (active)
COC(=O)C(CC(=O)N[N+](=O)[O-])NC(=O)C(CSC(c1ccccc1)(c1ccccc1)c1ccccc1)NC(=O)OCc1ccccc1 (stereo not given)	-3.4%	11.7%	-4.25%	-15.1%	-8.1%	29.3%
CCOC(=O)C(Br)C(C)Br (stereo not given)	-13.4%	-39.5%	-23.1%	7.1%	-9.65%	-22.5%
CCOC(OCC)C(CC)[Se]c1ccccc1 (stereo not given)	4.45%	-9.6%	13.4%	0.6%	2.7%	-7.9%
COC1/C=C/C=C(/C)Cc2cc(O)c(Cl)c(c2)N(C)C(=O)CC(OC(=O)C(C)C)C2(C)OC2C(C)C2CC1(O)NC(=O)O2 (stereo not given)	-9.05%	-11.2%	-15.8%	-9.15%	-6.2%	-53%
O=C([O-])CC(=O)[O-].O=C([O-])CC(=O)[O-].[K+].[Pd+2]	14.2%	19.1%	28.2%	26.6%	11.5%	16.2%
O=[N+]([O-])O.[Ce]	13.3%	3.35%	17.9%	5.8%	24.6%	4.15%
Cn1c(=O)n(C)c(=O)n(C)c1=O	3.8%	6.65%	-5.2%	-1.55%	14.6%	-12.6%

SMILES	growth inhibition [1]	growth inhibition [2]	growth inhibition [3]	growth inhibition [4]	growth inhibition [5]	growth inhibition [6]
OCC(O)C(O)CO (stereo not given)	6.7% and 6.95%	-0.55% and 8.95%	3.55% and 0.4%	-61.8% and 20.8%	12.1% and 24.6%	-1.05% and 0.1%
N/N=C(\N)c1nn[nH]n1	-9.55%	-12.4%	-12.7%	-6.05%	12.9%	-11.9%
O=C(Oc1ccc(S(=O)(=O)F)cc1Cl)c1ccccc1Cl	99.4% (active)	99.6% (active)	99.5% (active)	99.3% (active)	99.4% (active)	99.4% (active)
C/C=C/CC1(CCC(C)C)C(=O)NC(=O)NC1=O	24.4% and 26.9%	8.05% and -0.65%	9.9% and 4.75%	-19.1% and -4.55%	-5.4% and -2.35%	10.3% and 17.4%
CCN1C(=O)C(=C/C=C/c2ccc([N+](=O)[O-])cc2)C(=O)N(CC)C1=S	8.55%	9.95%	19.1%	19.9%	18.6%	18.1%
O=C(N/N=C/c1cc(Br)cc(Br)c1[O-])c1ccccc1O.O=C(N/N=C/c1cc(Br)cc(Br)c1[O-])c1ccccc1O.[Cl-].[Fe+3]	-3.25%	0.15%	-4.95%	-30.1%	12.1%	13.3%
CCc1cccc(C(C)C)c1NC(=O)C(=O)C1C(=O)NC(=O)NC1=O	-40.1%	-12.2%	-9.45%	18.1%	-10.6%	-31.4%
Nc1ccc(/C=C/C(=O)Nc2ccc(S(=O)(=O)F)cc2)cc1	22.4%	96.2% (active)	21.1%	40.1%	99% (active)	95.5% (active)
CN1CCC2CCCCN2CC1=O (stereo not given)	-4.15%	0.45%	-1%	-4.35%	-12%	-4%
Cc1c2ccccc2c(CNCCSCCCl)c2ccc3ccccc3c12	97.2% (active)	98.5% (active)	98.4% (active)	98.3% (active)	97.5% (active)	98.8% (active)
C/C=C(\C)C(=O)OC1CCN2CC=C(COC(=O)C(O)(C(C)O)C(C)(C)O)C12 (stereo not given)	12.3%	2.3%	2.5%	4.85%	6.25%	-0.55%
N.N.N.N.N.N.[I-].[Os]	23.5%	1.45%	5.4%	7.6%	1.25%	-2%
CN(C)S(=O)(=O)N(SC(F)(Cl)Cl)c1ccccc1	98.8% (active)	99.5% (active)	99.4% (active)	98.8% (active)	99.2% (active)	99% (active)
Cc1ccc(C(C)(C)C)c(OP(=S)(S)Oc2cc(C)ccc2C(C)(C)C)c1.[Pb]	5.9%	-1.85%	-1.3%	9.7%	-13.7%	7.3%
CCCCC1(CCS)C(=O)NC(=O)NC1=O	-5.55%	-11.8%	-4.75%	-10.1%	-4.05%	-17.1%
Cc1ccc(OP(Oc2ccc(C)cc2)Oc2ccc(C)cc2)cc1	32.8%	10.7%	-6.35%	-31.6%	29.4%	31.5%
O=C(O)c1cc(CCl)ccc1O	-0.05%	-7.95%	-15.7%	-14%	4.75%	-1.7%
CN1CCN(c2nc(N)c(Br)c(Cl)n2)CC1	-2.85%	3.65%	-14.8%	-1.85%	2.95%	-10.2%
CC1=C(C)C(=O)C(C)=C(C)C1=O	25.2%	8.7%	-9.6%	-10.7%	5.15%	13.2%
CCOC(=O)C1C(=O)CN2CCc3c([nH]c4ccccc34)C12C(=O)OCC (stereo not given)	21.2%	15.3%	31.6%	15.6%	1.95%	24.4%
